# Assay results from the supplement of paper PMC8728848.
# This excerpt belongs to a sample that is enriched for the strongest signals.
# B1: P-Selectin (Mus musculus), Q01102 (protein)
# chain: MAGCPKGSWTPRLRSVILGGAQLIWFSALISELVNQKEVAAWTYNYSTKAYSWNNSRVFCRRHFTDLVAIQNKNEIAHLNDVIPFFNSYYWIGIRKINNKWTWVGTNKTLTEEAENWADNEPNNKKNNQDCVEIYIKSNSAPGKWNDEPCFKRKRALCYTASCQDMSCSNQGECIETIGSYTCSCYPGFYGPECEYVKECGKVNIPQHVLMNCSHPLGEFSFNSQCTFSCAEGYELDGPGELQCLASGIWTNNPPKCDAVQCQSLEAPPHGTMACMHPIAAFAYDSSCKFECQPGYRARGSNTLHCTGSGQWSEPLPTCEAIACEPPEIPIHGSMDCVPSTGTFGYNSSCTFLCAEGFVLKGNDAIQCADSGQWTAPAPFCEALQCPEFPVPSKAQVNCSDPFGTLTYQSVCSFSCDEGSLLVGASVIRCLATGHWNGAPPECQAVSCAPMLSPENGSMTCVQPLGNSTYKSTCQFMCDEGFYLSGPERLDCSPSGHWTGTPPTCEAIKCPGIFAPEQGNLDCSHVHGEFGVGSICHFSCNEDFELLGSENVECTVSGRWSAPPPTCKGITSLPAPAVRCPALTTPGQGTMSCQHHLGSFGPNTTCYFGCKTGFTLRGANSLRCRASGQWTAVTPMCRAVKCSELHMDTAVAMNCSNPWGNFSYGSTCTFQCPEGQSLNGSVRATCREDGHWSDAMPTCQAGTLTIQEALTYLGGAVASTTGLAVGGTLLALLRKRLRKKDDGKCPLNPHSHLGTYGVFTNAAYDPTP
# Columns and labels:
# Test in all cases: glycan array binding signal (z-score within array); higher = stronger binding
# Conditions in all cases: glycan notation: IUPAC condensed, linker removed
# [1] = biological target: Fuc(a1-2)Gal(b1-3)GalNAc(b1-3)Gal
# Method in brief: (§1)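 The binding signal is a Z-score computed within each array and averaged over linkers. Arrays of the same protein sequence at different concentrations or buffers were also averaged together. Data originate from 3228 arrays in the Consortium for Functional Glycomics database, kept only where the protein sequence was available.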
# [2] = biological target: Fuc(a1-2)Gal(b1-3)GalNAc(b1-4)[Neu5Ac(a2-3)]Gal(b1-4)Glc
# Method in brief: as §1
# [3] = biological target: Fuc(a1-3)[Gal(b1-4)]GlcNAc6S
# Method in brief: as §1
# [4] = biological target: Fuc(a1-3)[Gal3S(b1-4)]Glc6S
# Method in brief: as §1
# [5] = biological target: Fuc(a1-3)[Gal3S(b1-4)]GlcNAc6S
# Method in brief: as §1
# [6] = biological target: Gal(b1-3)GlcNAc(b1-3)Gal(b1-4)Glc
# Method in brief: as §1
# [7] = biological target: Gal(b1-3)[Fuc(a1-4)]GlcNAc(b1-3)Gal(b1-3)[Fuc(a1-4)]GlcNAc
# Method in brief: as §1
# [8] = biological target: Gal(b1-3)[GlcNAc(b1-6)]GalNAc
# Method in brief: as §1
# [9] = biological target: Gal(b1-4)GlcNAc(b1-3)Gal(b1-4)GlcNAc
# Method in brief: as §1
# [10] = biological target: Gal(b1-4)GlcNAc(b1-3)[Gal(b1-4)GlcNAc(b1-6)]GalNAc
# Method in brief: as §1
# [11] = biological target: Gal3S(b1-3)[Fuc(a1-4)]GlcNAc
# Method in brief: as §1
# Gal3S(b1-4)Glc = biological target: Gal3S(b1-4)Glc
# Method in brief: as §1
# [12] = biological target: Gal3S(b1-4)[Fuc(a1-3)]Glc
# Method in brief: as §1
# Gal3S6S(b1-4)GlcNAc = biological target: Gal3S6S(b1-4)GlcNAc
# Method in brief: as §1
# Gal6S(b1-4)GlcNAc = biological target: Gal6S(b1-4)GlcNAc
# Method in brief: as §1
# Glc(a1-4)Glc = biological target: Glc(a1-4)Glc
# Method in brief: as §1
# GlcNAc(b1-3)Gal(b1-4)Glc = biological target: GlcNAc(b1-3)Gal(b1-4)Glc
# Method in brief: as §1
# [13] = biological target: GlcNAc(b1-3)[GlcNAc(b1-6)]Gal(b1-4)GlcNAc
# Method in brief: as §1
# [14] = biological target: GlcNAc(b1-4)Gal(b1-4)GlcNAc
# Method in brief: as §1
# Kdn(a2-3)Gal(b1-3)GlcNAc = biological target: Kdn(a2-3)Gal(b1-3)GlcNAc
# Method in brief: as §1
# [15] = biological target: Neu5Ac(a2-3)Gal(b1-3)GalNAc(b1-3)Gal(b1-4)GlcNAc
# Method in brief: as §1
# [16] = biological target: Neu5Ac(a2-3)Gal(b1-3)GlcNAc
# Method in brief: as §1
# [17] = biological target: Neu5Ac(a2-3)Gal(b1-3)[Neu5Ac(a2-3)Gal(b1-4)]GlcNAc
# Method in brief: as §1
# [18] = biological target: Neu5Ac(a2-3)Gal(b1-4)GlcNAc(b1-2)Man(a1-3)[Neu5Ac(a2-3)Gal(b1-4)GlcNAc(b1-2)Man(a1-6)]Man(b1-4)GlcNAc(b1-4)GlcNAc
# Method in brief: as §1
# Neu5Ac(a2-3)GalNAc = biological target: Neu5Ac(a2-3)GalNAc
# Method in brief: as §1
# [19] = biological target: Neu5Ac(a2-3)[GalNAc(b1-4)]Gal(b1-4)Glc
# Method in brief: as §1
# [20] = biological target: Neu5Ac(a2-3)[Neu5Ac(a2-6)]GalNAc
# Method in brief: as §1
# [21] = biological target: Neu5Ac(a2-6)Gal(b1-4)GlcNAc(b1-2)Man(a1-6)[GlcNAc(b1-2)Man(a1-3)]Man(b1-4)GlcNAc(b1-4)GlcNAc
# Method in brief: as §1
# [22] = biological target: Neu5Gc(a2-3)Gal(b1-3)[Fuc(a1-4)]GlcNAc
# Method in brief: as §1
binder,measurement,setting,value
B1,glycan array binding signal (z-score),[1],-0.303
same,glycan array binding signal (z-score),[2],-0.426
same,glycan array binding signal (z-score),[3],2.1
same,glycan array binding signal (z-score),[4],3.7
same,glycan array binding signal (z-score),[5],3.95
same,glycan array binding signal (z-score),[6],-0.261
same,glycan array binding signal (z-score),[7],0.199
same,glycan array binding signal (z-score),[8],-0.4
same,glycan array binding signal (z-score),[9],-0.29
same,glycan array binding signal (z-score),[10],-0.495
same,glycan array binding signal (z-score),[11],3.6
same,glycan array binding signal (z-score),Gal3S(b1-4)Glc,-0.174
same,glycan array binding signal (z-score),[12],4.89
same,glycan array binding signal (z-score),Gal3S6S(b1-4)GlcNAc,1.4
same,glycan array binding signal (z-score),Gal6S(b1-4)GlcNAc,-0.055
same,glycan array binding signal (z-score),Glc(a1-4)Glc,-0.562
same,glycan array binding signal (z-score),GlcNAc(b1-3)Gal(b1-4)Glc,-0.616
same,glycan array binding signal (z-score),[13],-0.63
same,glycan array binding signal (z-score),[14],-0.478
same,glycan array binding signal (z-score),Kdn(a2-3)Gal(b1-3)GlcNAc,-0.37
same,glycan array binding signal (z-score),[15],-0.354
same,glycan array binding signal (z-score),[16],-0.3
same,glycan array binding signal (z-score),[17],-0.297
same,glycan array binding signal (z-score),[18],-0.154
same,glycan array binding signal (z-score),Neu5Ac(a2-3)GalNAc,-0.381
same,glycan array binding signal (z-score),[19],-0.331
same,glycan array binding signal (z-score),[20],0.023
same,glycan array binding signal (z-score),[21],-0.311
same,glycan array binding signal (z-score),[22],3.75
